Reference: PubChem BioAssay AID689 (Sanford-Burnham Center for Chemical Genomics, 2007)
Out of some 62,000 compounds screened, about 80 (0.1%) were called active. The rule behind the calls is not given here. Not all results are given here. Potency and affinity values are given separately.

target: Ephrin type-A receptor 4 (Mus musculus) (UniProt Q03137); assay: EphA4 ligand-binding antagonists – biochemical, colorimetric, mouse EphA4, primary screen (AID 689); conditions: EphA4-AP binding to KYL peptide, pNPP A405, at 10 µM, hits give high values
Sequence (Q03137 whole entry, looked up): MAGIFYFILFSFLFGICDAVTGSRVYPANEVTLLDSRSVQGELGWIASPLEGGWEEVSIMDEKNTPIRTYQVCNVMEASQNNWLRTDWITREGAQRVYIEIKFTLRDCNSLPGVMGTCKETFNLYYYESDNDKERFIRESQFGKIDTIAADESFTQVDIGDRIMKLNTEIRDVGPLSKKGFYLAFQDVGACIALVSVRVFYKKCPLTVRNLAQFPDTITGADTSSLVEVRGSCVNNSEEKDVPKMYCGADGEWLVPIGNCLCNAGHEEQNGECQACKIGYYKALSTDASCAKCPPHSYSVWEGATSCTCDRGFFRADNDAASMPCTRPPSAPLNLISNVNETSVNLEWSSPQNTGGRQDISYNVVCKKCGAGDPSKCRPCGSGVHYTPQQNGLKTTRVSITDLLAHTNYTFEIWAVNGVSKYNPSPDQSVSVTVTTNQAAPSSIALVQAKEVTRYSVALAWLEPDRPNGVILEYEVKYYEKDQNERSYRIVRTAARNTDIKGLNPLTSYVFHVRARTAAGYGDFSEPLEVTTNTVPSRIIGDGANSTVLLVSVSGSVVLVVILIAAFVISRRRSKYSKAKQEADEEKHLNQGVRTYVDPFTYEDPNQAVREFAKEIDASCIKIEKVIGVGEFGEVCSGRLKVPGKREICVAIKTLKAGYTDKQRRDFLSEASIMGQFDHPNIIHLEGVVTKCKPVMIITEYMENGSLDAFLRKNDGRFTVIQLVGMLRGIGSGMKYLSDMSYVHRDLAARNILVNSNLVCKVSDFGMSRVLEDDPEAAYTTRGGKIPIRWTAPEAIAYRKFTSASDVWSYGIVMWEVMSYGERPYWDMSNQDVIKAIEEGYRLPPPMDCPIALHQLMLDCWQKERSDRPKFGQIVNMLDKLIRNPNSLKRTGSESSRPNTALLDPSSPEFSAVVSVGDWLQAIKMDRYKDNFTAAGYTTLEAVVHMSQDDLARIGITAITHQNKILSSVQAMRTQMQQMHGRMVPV

inhibition, inactive:
O=C(NC1CCCCCCC1)C1CCCN(S(=O)(=O)c2cnc[nH]2)C1 (stereo not given) -3.1%
COc1ccc(C)cc1NC(=O)C1CC(=O)N(Cc2ccco2)C1 (stereo not given) -16.4%
O=C1CCCC2=C1C(c1cccs1)Nc1ccc3ncccc3c12 (stereo not given) -5.1%
O=C1CCCC2=C1C(c1ccco1)Nc1ccc(C(=O)c3ccccc3)cc1N2 (stereo not given) -4.7%
CC1(C)N=C(c2ccc(Cl)cc2Cl)C(=O)N1 -8.8%
CCOc1ccccc1NC(=S)N1CCC(NC(=O)NC23CC4CC(CC(C4)C2)C3)CC1 -4.6%
O=C(c1ccc2c(c1)OCO2)N1CCC(CN2C(=O)c3cccc4cccc(c34)C2=O)CC1 -13.5% [this sample at 5 µg/mL]
Cc1ccc2nc(NC3=NCN(Cc4ccccc4)CN3)nc(C)c2c1 1.1%
CN1C(=O)/C(=C2\SC(=S)N(CC3CCCO3)C2=O)c2ccccc21 (stereo not given) -3.2%
O=C1/C(=C\c2ccc(-c3ccccc3Cl)o2)SC(=S)N1Cc1ccccc1 18.2% [this sample at 5 µg/mL]
Cc1ccccc1OCC(=O)Nc1ccc2c(c1)Cc1ccccc1-2 -9.2%
Cc1c(NC(=S)N/N=C/c2ccc(O)cc2)c(=O)n(-c2ccccc2)n1C -1.6%
Cc1c(NC(=O)CC(=O)Nc2c(C)n(C)n(-c3ccccc3)c2=O)c(=O)n(-c2ccccc2)n1C 0.3%
COc1ccccc1-c1nnc2n1N=C(c1ccc(O)c(O)c1)CS2 -9.2%
COc1cc(/C=c2\sc3nc4ccccc4n3c2=O)ccc1OS(=O)(=O)c1ccccc1 10.7% [this sample at 5 µg/mL]
COc1cc(/C=c2\sc3nc4ccccc4n3c2=O)ccc1OCCOc1ccccc1 -2.3% [this sample at 5 µg/mL]
COCCNC(=O)CN(C(=O)CCC(=O)Nc1nccs1)c1ccccc1OC -10.3%
CN1/C(=C\C=[N+](C)c2ccccc2)C(C)(C)c2ccccc21 -36.4%
CCN1C(=O)/C(=C/C=C2/SCCN2C)SC1=S -7.6%
CN1/C(=C\C=Nc2ccccc2)C(C)(C)c2ccccc21 4%
CCN1C(=O)/C(=C\c2cccc(C)c2)SC1=S -1.5% [this sample at 5 µg/mL]
COc1ccc(C(=O)NCCCn2ccnc2)cc1 3%
O=C(Nc1ccccc1)N1CCC(C(=O)N2CCN(S(=O)(=O)c3cccc(F)c3)CC2)CC1 -6.6%
COc1ccc(OC)c(NC(=O)CN(c2ccccc2)S(=O)(=O)c2ccccc2[N+](=O)[O-])c1 -12.2% [this sample at 5 µg/mL]
CCOC(=O)C1CCCN(C(=O)COc2ccccc2O)C1 (stereo not given) -0.6%
CCN(CC)CCCN(Cc1cc2cc3c(cc2[nH]c1=O)OCCO3)C(=O)Nc1ccc(F)cc1 9.2%
COCCN(Cc1cc2cc3c(cc2nc1Cl)OCO3)C(=O)Nc1ccccc1OC -13.8%
Cc1ccc(-n2ncnc2-c2cccc(Cl)c2)cc1Cl 0.3% [this sample at 5 µg/mL]
COc1ccccc1-c1c(C(F)(F)F)oc2c(CN3CCCC3)c(O)ccc2c1=O -1.3% [this sample at 5 µg/mL]
CCCSC1=N/C(=C\c2ccsc2)C(=O)S1 -0.1%
O=C1SC(c2ccccc2)=N/C1=C/c1ccco1 -12.4%
COc1ccc(-c2nnc3n2N=C(C)CS3)cc1OC -3.7%
N#CC(C(=O)OC1CCCCC1)c1nc2ccccc2nc1N1CCOCC1 (stereo not given) -17.3%
COCCOC(=O)C(C#N)c1nc2ccccc2nc1N1CCCC1 (stereo not given) 20.7%
CC1CCN(c2nc3ccccc3nc2C(C#N)C(=O)OC2CCCCC2)CC1 (stereo not given) 42.2%
CCC(CC)COC(=O)C(C#N)c1nc2ccccc2nc1N1CCOCC1 (stereo not given) 48.9%
C=CCN1C(=O)[C@]2(c3ccccc31)C1CCCC=C1C(C#N)=C(N)C2(C#N)C#N (stereo not given in full) -6.6%
CC(=O)Nc1ccc(S(=O)(=O)N2CCN(C34CC5CC(CC(C5)C3)C4)CC2)cc1 -1.8%
COc1ccc(C(CC(=O)Nc2ccc(F)cc2)c2ccccc2)cc1 (stereo not given) -16.8%
O=C(CSc1nnc(-c2ccc(S(=O)(=O)N3CCOCC3)cc2)o1)c1ccccc1F -15.3%
CCOC(=O)c1c(NC(C)=O)sc2c1CCCNC2=O 12.2%
CCCCC(=O)Nc1sc2c(c1C(=O)OCC)CCC(C=O)=C2Cl -6.4%
CC(C)OP(=O)(c1ccc(N(C)C)cc1)C(O)c1ccncc1 (stereo not given) -19.9%
COc1ccc(N2CCN(C(=O)c3csc4ccccc34)CC2)cc1 -8.7%
Cc1ccc(S(=O)(=O)N(Cc2ccccc2)c2ccccc2C(=O)NCc2ccc(Cl)cc2)cc1 22% [this sample at 5 µg/mL]
COc1cc(C(=O)N2CCCN(c3nc4cc(C)ccc4cc3C#N)CC2)cc(OC)c1OC 1.5%
Cc1ccc2cc(C#N)c(N3CCCN(C(=O)C4CCCO4)CC3)nc2c1 (stereo not given) 2.7%
CCOc1ccc2oc(C)c(C(=O)OC(C)C)c2c1 -14.8% [this sample at 5 µg/mL]
O=S(=O)(c1ccc(Cl)cc1)N1CCN(c2ccccn2)CC1 11% [this sample at 5 µg/mL]
Cc1cc([N+](=O)[O-])nn1CC(=O)NNC(=S)Nc1ccc(Cl)cc1 -10.8%
COc1ccc(N2Cc3cccc(C(=O)N4CCN(C(=O)c5ccco5)CC4)c3C2=O)cc1 11.2%
COc1ccc(N2Cc3cccc(C(=O)N4CCOCC4)c3C2=O)cc1 7.2%
Cn1c(SCC(=O)N2CCOCC2)nc2cccnc21 2.2%
CCOC(=O)CSc1nnc(-c2ccc(Br)cc2)o1 5.7% [this sample at 5 µg/mL]
O=C(OCc1ccccc1)Sc1nnc(-c2ccc(Br)cc2)o1 -5.7% [this sample at 5 µg/mL]
Cc1cc2c(ccc3[nH]onc32)n1 16.7%
O=C1OC(c2ccccc2)=N/C1=C\N1CCCCC1 -17.4%
CC1=NN(c2ccccc2)C(=O)/C1=C/c1cc2cc(C)ccc2nc1N1CCCCC1 5.3%
Cc1ccc(C2=N/C(=C\N3CCCCC3)C(=O)O2)cc1 -3.3%
CN(C)/C(CN1CCOCC1)=C1\N=C(c2ccccc2)OC1=O -14%
CCn1c(SCC(=O)OC(C)C)nnc1-c1cccc(Cl)c1 -13.7%
C=CCNC(=O)c1ccc(N2C(=O)c3ccccc3C2=O)cc1 -9.3% [this sample at 5 µg/mL]
CCOC(=O)N1CCN(C(=O)CSCc2nc(-c3ccccc3C)oc2C)CC1 7.2%
CCOc1ccc(N(CC(=O)Nc2ccc3c(c2)OCCO3)S(=O)(=O)c2c(C)noc2C)cc1 -0.5%
O=C(C/C=N\OCc1c(Cl)cccc1Cl)Oc1ccc(Cl)cc1Cl -11.4%
Nc1ccc2c(c1)C(=O)C(=O)c1ccccc1-2 -16.9%
Nc1ccc(NC(=O)c2ccccc2)c2c1C(=O)c1ccccc1C2=O -5.6%
CC1CN(CC(=O)N2CCc3[nH]c4ccccc4c3C2)CC(C)O1 (stereo not given) -14.2%
CC(N=c1ccccn1C(=O)Nc1ccc(Cl)cc1)c1ccco1 (stereo not given) 6.6%
Oc1oc(-c2ccccc2)nc1C=Nc1ccccc1 1%
CN(C)c1ccc(N=Cc2nc(-c3ccccc3)oc2O)cc1 -7.6%
COc1ccc(C2C(C(=O)OCC(=O)N3CCCCC3)CCC(=O)N2c2ccc(OC)cc2)cc1 (stereo not given) -9.6%
COc1cc(NC(=O)c2ccc(NS(=O)(=O)c3c(C)noc3C)cc2)cc(OC)c1 -7.5%
O=C(CSc1nnc(-c2ccco2)c(-c2ccco2)n1)Nc1ccccc1 41.7%
Cc1ccccc1NC(=O)CSc1nnc(-c2ccco2)c(-c2ccco2)n1 32.3%
CS(=O)(=O)N1CCN(Cc2ccc(Cl)cc2)CC1 -10.7% [this sample at 5 µg/mL]
CC(C(=O)O)N1C(=O)/C(=C/c2ccc3c(c2)OCO3)SC1=S (stereo not given) 0.6% [this sample at 5 µg/mL]
CC(C)CN1C(=O)/C(=C/c2ccco2)SC1=S 30.2% [this sample at 5 µg/mL]
CC(C)C(C(=O)O)N1C(=O)/C(=C/c2ccc3c(c2)OCO3)SC1=S (stereo not given) -2% [this sample at 5 µg/mL]
CC(C(=O)O)N1C(=O)/C(=C/c2ccc([N+](=O)[O-])cc2)SC1=S (stereo not given) 3.4% [this sample at 5 µg/mL]
CCOC(=O)C1CCN(CCC(=O)Nc2cccc(Cl)c2)CC1 -3.9%
O=C(Cc1cccs1)Nc1nnc(Cc2ccc(F)cc2)s1 -11.3%
COc1ccc(Cc2nnc(NC(=O)c3cccs3)s2)cc1 -1.1%
O=C(NCCCN1CCOCC1)c1cccc(Cl)c1 -2.3% [this sample at 5 µg/mL]
O=C(COc1ccc(Cl)cc1Cl)Nc1ccc(NC(=O)COc2ccc(Cl)cc2Cl)cc1 -4.1% [this sample at 5 µg/mL]
